Experimental data from PubChem BioAssay AID2391 (Southern Research Specialized Biocontainment Screening …, 2010).
About 410 (0.13%) of roughly 310,000 compounds were called active. Roughly 2% stayed inconclusive and do not appear here. How the calls were made is not given here. The list is a sample of the results. Entries with a potency or affinity are not part of this list.

Assay: inhibition of RSV-induced cytopathic effect – HEp-2 cells, primary 10 µM value included (AID 2391)
Settings: at 10 µM, stronger effect = higher value
For `COc1cc(C2C(C#N)=C(N)Oc3c2oc(CO)cc3=O)ccc1OC(C)C` (centres undefined), the CPE inhibition was 0.67% (inactive). With `Cc1c(C)c2c(OCC(=O)NCc3ccccn3)cc3c(c2oc1=O)CCC(C)(C)O3` the CPE inhibition was -0.55% (inactive). In the case of `Cn1c(C(O)c2ccccc2)nc(Cl)c1Cl` (centres undefined), the CPE inhibition is reported as 2.93% (inactive). For `COc1ccc(-n2c(=O)c3ccccc3n(CC(=O)NC3CCCC3)c2=O)cc1`, the CPE inhibition was 0.83% (inactive). With `C#CCOCCOCCOCCNc1nc(N2CCN(C(=O)CCCCCCCCCCNC(=O)[C@H](CCCCN)n3cc(C)nn3)CC2)nc(N2CCN(C(=O)CCCCCCCCCCNC(=O)[C@@H]([C@H](C)O)n3cc(C)nn3)CC2)n1` the CPE inhibition was 8.35% (inactive). With `C#CCOCCOCCOCCNc1nc(N2CCOCC2)nc(N2CCN(C(=O)CCCCCCCCCCNC(=O)[C@@H]([C@H](C)O)n3cc(C)nn3)CC2)n1` the CPE inhibition was 2.9% (inactive). With `CCOc1ccc(C(C)=O)cc1Cn1c(=O)oc2ccccc21` the CPE inhibition was 9.32% (inactive). With `O=c1[nH]c(C2CCN(S(=O)(=O)/C=C/c3ccccc3)CC2)nc2c1nnn2Cc1ccccc1` the CPE inhibition was 76.1% (inactive). In the case of `O=c1[nH]c(C2CCN(S(=O)(=O)c3ccc4c(c3)OCCO4)CC2)nc2c1nnn2Cc1cccc(F)c1`, the CPE inhibition is reported as 67.8% (inactive). In the case of `Cc1ccc(Cn2nnc3c(=O)[nH]c(C4CCN(S(=O)(=O)c5ccc(F)cc5)CC4)nc32)cc1`, the CPE inhibition is reported as 13.9% (inactive). With `O=c1[nH]c(C2CCN(S(=O)(=O)c3ccccc3F)CC2)nc2c1nnn2Cc1ccc(F)cc1` the CPE inhibition was 39% (inactive). With `O=c1[nH]c(C2CCN(S(=O)(=O)c3ccccc3)CC2)nc2c1nnn2Cc1ccccc1` the CPE inhibition was 19.1% (inactive). In the case of `O=c1[nH]c(C2CCN(S(=O)(=O)c3ccc4c(c3)OCCO4)CC2)nc2c1nnn2Cc1ccc(F)cc1`, the CPE inhibition is reported as 63.7% (inactive). In the case of `Cc1ccc(Cn2nnc3c(=O)[nH]c(C4CCN(S(=O)(=O)c5ccccc5F)CC4)nc32)cc1`, the CPE inhibition is reported as 84.2% (inactive). With `O=c1[nH]c(C2CCN(S(=O)(=O)c3ccc(F)cc3)CC2)nc2c1nnn2Cc1ccc2c(c1)OCCO2` the CPE inhibition was 64.8% (inactive). In the case of `COC(=O)CC(c1ccc(C#N)cc1)n1c(C)ccc1C` (centres undefined), the CPE inhibition is reported as -0.14% (inactive). For `Cc1ccccc1COn1nnc2ccc(S(=O)(=O)N3CCOCC3)cc21`, the CPE inhibition was -1.48% (inactive). With `O=C(NC1CCCCC1)N1CCN(c2ncccn2)CC1` the CPE inhibition was 2.35% (inactive). With `COc1ccccc1-n1c(SCC(=O)Nc2ccc(Br)cc2)nc(O)cc1=O` the CPE inhibition was 0.85% (inactive). With `COC(=O)Nc1ccc(S(=O)(=O)N(CCO)CCO)cc1` the CPE inhibition was -0.61% (inactive). With `Cc1cccc(NC(=O)c2ccc(COc3ccc(Cl)cc3Cl)o2)n1` the CPE inhibition was -0.26% (inactive). With `O=c1[nH]c(C2CCCN(S(=O)(=O)c3ccccc3)C2)nc2c1nnn2Cc1ccc(OC(F)(F)F)cc1` (centres undefined) the CPE inhibition was 1.75% (inactive). With `CC(C)[N+](C)(C)CC#CC(O)(c1ccccc1)c1ccccc1` the CPE inhibition was -0.2% (inactive). With `N#Cc1ccc(CN2CCN(C(=O)CC(NC(=O)c3ccccc3)c3ccccc3)CC2)cc1` (centres undefined) the CPE inhibition was 2.31% (inactive). With `COC(=O)/C=C1\S/C(=N/NC(=O)c2ccc(OC)cc2)NC1=O` the CPE inhibition was -1.09% (inactive). In the case of `C/C(N)=C(/C#N)C(=O)COC(=O)c1ccc(O)cc1`, the CPE inhibition is reported as 1.45% (inactive). With `C/C(N)=C(/C#N)C(=O)COC(=O)c1ccc(C#N)cc1` the CPE inhibition was 0.83% (inactive). In the case of `O=C1CC(C(=O)N2CCc3ccccc32)CN1c1ccc(F)cc1` (centres undefined), the CPE inhibition is reported as 2.7% (inactive). For `O=C(CNC(=O)c1ccc(Cl)cc1)OCc1nc2ccccc2s1`, the CPE inhibition was 3.12% (inactive). For `Cc1cc(-c2nc3cccnc3s2)ccc1NS(=O)(=O)c1cccs1`, the CPE inhibition was 3.81% (inactive). With `Cc1ccc(-c2nc3cccnc3s2)cc1NS(C)(=O)=O` the CPE inhibition was 0.25% (inactive). For `CCOc1ccc(NC(=O)CN(C)S(=O)(=O)c2ccc(-c3ccc(=O)[nH]n3)s2)cc1`, the CPE inhibition was 3.93% (inactive). With `CCOC(=O)c1ccc(NC(=S)N2CCSC2c2ccc(Cl)cc2)cc1` (centres undefined) the CPE inhibition was 52% (inactive). For `CCOC(=O)c1ccc(NC(=S)N2CCSC2c2ccc(OC)cc2)cc1` (centres undefined), the CPE inhibition was 11.4% (inactive). In the case of `O=C(Cn1ncc2c1-c1ccccc1OC2)N1CCN(Cc2ccccc2)CC1`, the CPE inhibition is reported as -1.42% (inactive). In the case of `COc1ccc(C(=O)NN2CCCCC2)cc1OC`, the CPE inhibition is reported as 1.22% (inactive). With `COc1ccccc1COCC(O)CN1CCN(S(=O)(=O)c2cccc(F)c2)CC1` (centres undefined) the CPE inhibition was 0.54% (inactive). In the case of `Cc1ccc(NC(=O)CC(N)=S)cc1`, the CPE inhibition is reported as 0.37% (inactive). With `CC(=O)COc1ccc2c3c(c(=O)oc2c1)CCCC3` the CPE inhibition was 27% (inactive). For `O=C(O)COc1ccc2c3c(c(=O)oc2c1)CCCC3`, the CPE inhibition was -1.38% (inactive). With `O=C(O)c1ccccc1NCc1ccco1` the CPE inhibition was 0.7% (inactive). For `CC(=O)Nc1ccc(S(=O)(=O)n2cnc3cc(C)c(C)cc32)cc1`, the CPE inhibition was 14.6% (inactive). In the case of `COc1ccc(/C(C)=N/NC(=O)CNC(=O)/C=C/c2ccccc2OC)cc1`, the CPE inhibition is reported as 2.31% (inactive). In the case of `CCc1ccc(/C(C)=N/NC(=O)CNC(=O)/C=C/c2ccccc2OC)cc1`, the CPE inhibition is reported as 5.6% (inactive).
